# Results filed as inconclusive are left out. Activity calls are given as the source filed them. The calls were made as follows, unless noted: active = hit-call score of the fitted dose curve at least 0.9, where 1 is the maximum; inconclusive = response in the unintended direction; inactive = score below 0.9.
# How the values were obtained:
# [1] = tested on: Sodium/Iodide Symporter (NIS), SLC5A5 (gene 6528); assay: CPHEA_Stoker_NIS_Inhibition_RAIU: CPHEA's Radioactive Iodide Uptake (RAIU) Assay for Sodium/Iodide Symporter (NIS) Inhibition, Stoker and Laws Labs (AID 2283841)
# Outline: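 Iodide uptake read as CPM of intracellular 125I (final 329 pM) after 2 h room-temperature exposure in HEPES-buffered HBSS, pH 7.4. Human NIS-expressing HEK293T cells; six concentrations 0.001–100 uM, 0.5% DMSO, normalised to DMSO wells.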
# [2] = biological target: zebrafish Estrogen Receptor (ER1), esr1 (gene 259252) (UniProt P57717); assay: ATG_zfER1_XSP2: Attagene TRANS-FACTORIAL Multi-Species (XSP2) HepG2 Assay for zebrafish Estrogen Receptor (ER1) (AID 2283816)
# Chain of zebrafish Estrogen Receptor (ER1), esr1 (gene 259252) (P57717 whole entry, looked up, the tested form may be a part): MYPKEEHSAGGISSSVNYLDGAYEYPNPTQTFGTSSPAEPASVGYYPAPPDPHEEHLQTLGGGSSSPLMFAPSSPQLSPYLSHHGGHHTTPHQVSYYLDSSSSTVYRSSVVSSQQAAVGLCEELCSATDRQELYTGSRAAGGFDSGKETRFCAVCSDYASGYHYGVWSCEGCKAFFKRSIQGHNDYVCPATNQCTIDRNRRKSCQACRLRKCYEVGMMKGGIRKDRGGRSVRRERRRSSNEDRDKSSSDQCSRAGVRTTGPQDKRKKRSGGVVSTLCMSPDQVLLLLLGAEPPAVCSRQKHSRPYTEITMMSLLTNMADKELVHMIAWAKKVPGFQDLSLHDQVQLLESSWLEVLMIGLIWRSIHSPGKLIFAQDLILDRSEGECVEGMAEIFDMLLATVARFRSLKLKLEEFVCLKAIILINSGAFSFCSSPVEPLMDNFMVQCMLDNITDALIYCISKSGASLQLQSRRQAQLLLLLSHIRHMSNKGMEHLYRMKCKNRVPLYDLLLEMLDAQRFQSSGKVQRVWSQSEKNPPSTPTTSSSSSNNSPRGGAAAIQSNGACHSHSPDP
# Outline: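 After 24 h compound exposure, RNA from transfected HepG2 cells was reverse-transcribed and reporter transcripts resolved by capillary electrophoresis. The TRANS format reads exogenous zebrafish ER1-Gal4 chimera activity on GAL4-UAS elements; gain of signal against DMSO.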
# [3] = biological target: chicken Estrogen Receptor (ERa), ESR1 (gene 396099) (UniProt P06212); assay: ATG_chERa_XSP2: Attagene TRANS-FACTORIAL Multi-Species (XSP2) HepG2 Assay for chicken Estrogen Receptor (ERa) (AID 2283817);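 also: actives raise reporter signal above DMSO so AC50 reflects ER activation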
# Chain of chicken Estrogen Receptor (ERa), ESR1 (gene 396099) (P06212 whole entry, looked up, the tested form may be a part): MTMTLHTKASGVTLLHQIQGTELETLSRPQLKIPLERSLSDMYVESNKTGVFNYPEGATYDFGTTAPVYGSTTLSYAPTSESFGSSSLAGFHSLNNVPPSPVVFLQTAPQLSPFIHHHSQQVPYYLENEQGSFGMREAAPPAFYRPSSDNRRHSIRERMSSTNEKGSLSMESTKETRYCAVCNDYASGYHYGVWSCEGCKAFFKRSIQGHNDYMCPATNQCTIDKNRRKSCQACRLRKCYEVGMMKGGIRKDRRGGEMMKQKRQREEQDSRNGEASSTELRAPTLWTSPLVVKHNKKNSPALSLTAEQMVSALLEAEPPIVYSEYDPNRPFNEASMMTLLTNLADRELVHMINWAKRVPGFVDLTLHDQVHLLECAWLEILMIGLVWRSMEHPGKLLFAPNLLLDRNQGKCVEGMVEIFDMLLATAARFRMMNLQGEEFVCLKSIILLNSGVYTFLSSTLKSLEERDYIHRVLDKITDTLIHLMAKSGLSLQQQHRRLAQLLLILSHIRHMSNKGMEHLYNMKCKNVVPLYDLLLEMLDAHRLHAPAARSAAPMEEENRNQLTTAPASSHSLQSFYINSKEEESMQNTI
# Outline: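 Reporter mRNA induction read by RT-PCR, fluorescent labelling and capillary electrophoresis after 24 h exposure; positive-direction fit against DMSO baseline. HepG2 cells transfected with multiplexed GAL4-UAS units including chicken ERa chimera; medium contained 3 nM 6-alpha-fluorotestosterone plus 1.5 nM norgestrel.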
# [4] = tested on: zebrafish Estrogen Receptor (ER2a), gene 317734; assay: ATG_zfER2a_XSP2: Attagene TRANS-FACTORIAL Multi-Species (XSP2) HepG2 Assay for zebrafish Estrogen Receptor (ER2a) (AID 2283818);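 also: hits raise reporter mRNA so AC50 reflects activation of zebrafish ER2a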
# Outline: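 Multiplexed trans-reporter readout: RT-PCR then capillary electrophoresis of reporter transcripts after 24 h compound treatment. Human HepG2 carries transfected zebrafish ER2a-Gal4 chimera; 3 nM 6-alpha-fluorotestosterone plus 1.5 nM norgestrel present. Induction scored against DMSO.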
# [5] = tested on: frog Estrogen Receptor (ER), gene 398734; assay: ATG_frER1_XSP2: Attagene TRANS-FACTORIAL Multi-Species (XSP2) HepG2 Assay for frog Estrogen Receptor (ER) (AID 2283821);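 also: hits raise reporter mRNA above DMSO baseline so potency means agonist or activator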
# Outline: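 HepG2 cells transiently transfected with multiplexed GAL4-UAS reporter units expressing chimeric NR-Gal4 proteins (TRANS format) were dosed for 24 h. Reporter mRNA was quantified by RT-PCR, FAM primer extension, HpaI digestion and capillary electrophoresis; gain of signal relative to DMSO.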
# [6] = tested on: zebrafish Estrogen Receptor (ER2b), gene 317733; assay: ATG_zfER2b_XSP2: Attagene TRANS-FACTORIAL Multi-Species (XSP2) HepG2 Assay for zebrafish Estrogen Receptor (ER2b) (AID 2283823);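 also: fitted upward as reporter gain over DMSO so potency reflects activation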
# Outline: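 Transfect HepG2 with GAL4-UAS reporter constructs; dose chemicals, 24 h; isolate RNA, RT-PCR, FAM-label, HpaI digest; capillary electrophoresis. Gain-of-signal vs DMSO.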
# [7] = tested on: frog Estrogen Receptor (ER2), gene 100174814; assay: ATG_frER2_XSP2: Attagene TRANS-FACTORIAL Multi-Species (XSP2) HepG2 Assay for frog Estrogen Receptor (ER2) (AID 2283828)
# Outline: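 Read-out: reporter transcript levels by RT-PCR with 6-FAM primer extension, HpaI digestion and capillary electrophoresis, scored as induction over DMSO control. Transfected HepG2 carrying Xenopus ER2–GAL4 chimera; compounds incubated 24 h.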
# [8] = biological target: Peroxisome proliferator-activated receptor gamma (Homo sapiens) (UniProt P37231); assay: ATG_hPPARg_XSP2: Attagene TRANS-FACTORIAL Multi-Species (XSP2) HepG2 Assay for human Peroxisome Proliferator-activated Receptor gamma (PPARg) (AID 2283829);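 also: actives raise reporter mRNA above DMSO so AC50 reflects PPARg activation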
# Chain of Peroxisome proliferator-activated receptor gamma (Homo sapiens) (P37231 whole entry, looked up, the tested form may be a part): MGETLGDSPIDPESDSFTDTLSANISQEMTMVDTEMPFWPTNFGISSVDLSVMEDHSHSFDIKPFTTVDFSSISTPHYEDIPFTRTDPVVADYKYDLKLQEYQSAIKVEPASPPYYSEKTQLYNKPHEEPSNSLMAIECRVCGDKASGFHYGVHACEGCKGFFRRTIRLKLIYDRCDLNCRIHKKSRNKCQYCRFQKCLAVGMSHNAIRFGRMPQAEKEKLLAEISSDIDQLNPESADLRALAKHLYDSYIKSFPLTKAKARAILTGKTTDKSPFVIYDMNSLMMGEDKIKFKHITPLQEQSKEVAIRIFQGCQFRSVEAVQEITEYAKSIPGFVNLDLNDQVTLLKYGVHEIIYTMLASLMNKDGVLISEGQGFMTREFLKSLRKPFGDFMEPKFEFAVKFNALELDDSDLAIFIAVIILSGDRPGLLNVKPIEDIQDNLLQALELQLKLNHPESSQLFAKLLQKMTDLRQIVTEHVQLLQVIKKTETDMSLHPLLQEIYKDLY
# Outline: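 Transient MRTU transfection, HepG2; TRANS format (exogenous NR-Gal4 chimeras). 24 h chemical exposure with 3 nM 6-alpha-fluorotestosterone and 1.5 nM norgestrel present. Readout: reporter mRNA via RT-PCR/CE fluorescence, up-direction vs DMSO.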
# [9] = tested on: turtle Thyroid Hormone Receptor, alpha (TRa), gene 101949057; assay: ATG_trTRa_XSP2: Attagene TRANS-FACTORIAL Multi-Species (XSP1) HepG2 Assay for turtle Thyroid Hormone Receptor, alpha (TRa) (AID 2283834);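 also: hits raise reporter mRNA over the DMSO baseline so AC50 marks activators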
# Outline: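 Readout: reporter mRNA induction, fluorescence after RT-PCR, HpaI digestion and capillary electrophoresis. Transiently transfected HepG2, exogenous NR-Gal4 chimera driving GAL4-UAS reporter, 24 h compound exposure. Activity fitted upward relative to DMSO baseline.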
# [10] = ATG_M_61_XSP2: Attagene TRANS-FACTORIAL Multi-Species (XSP2) HepG2 Assay for M61 Transcription Factor (Internal Marker) (AID 2283835; active = hit-call score of the fitted dose curve at least 0.9, where 1 is the maximum; inactive = score below 0.9;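 also: active means a rise in signal above the DMSO baseline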)
# Outline: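 Internal background marker, read as RT-PCR/capillary-electrophoresis reporter mRNA 24 h post-dose in transiently transfected HepG2 cells. Androgen receptor stimulated with 3 nM 6-alpha-fluorotestosterone plus 1.5 nM norgestrel; gain of signal versus DMSO analysed.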
# [11] = biological target: zebrafish Thyroid Hormone Receptor beta (TRb), thrb (gene 30607) (UniProt Q9PVE4); assay: ATG_zfTRb_XSP2: Attagene TRANS-FACTORIAL Multi-Species (XSP1) HepG2 Assay for zebrafish Thyroid Hormone Receptor beta (TRb) (AID 2283836)
# Chain of zebrafish Thyroid Hormone Receptor beta (TRb), thrb (gene 30607) (Q9PVE4 whole entry, looked up, the tested form may be a part): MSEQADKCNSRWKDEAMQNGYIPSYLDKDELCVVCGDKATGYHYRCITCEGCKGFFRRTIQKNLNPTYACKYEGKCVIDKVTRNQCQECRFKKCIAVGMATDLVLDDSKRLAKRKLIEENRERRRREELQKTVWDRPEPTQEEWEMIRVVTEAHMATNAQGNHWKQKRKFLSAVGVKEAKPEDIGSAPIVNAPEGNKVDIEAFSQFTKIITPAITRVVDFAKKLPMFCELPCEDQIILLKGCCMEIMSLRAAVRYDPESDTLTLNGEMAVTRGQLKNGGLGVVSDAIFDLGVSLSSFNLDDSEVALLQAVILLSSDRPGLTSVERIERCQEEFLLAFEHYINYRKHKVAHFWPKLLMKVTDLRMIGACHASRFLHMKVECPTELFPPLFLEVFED
# Outline: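 Reporter transcripts measured by RT-PCR, 6-FAM labelling, HpaI digestion and capillary electrophoresis after 24 h chemical exposure. Human HepG2 cells carry an exogenous zebrafish TRb-GAL4 chimera; medium included 3 nM 6-alpha-fluorotestosterone plus 1.5 nM norgestrel.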
# [12] = biological target: human Thyroid hormone Receptor alpha (TRa), THRA (gene 7067) (UniProt P10827); assay: ATG_hTRa_XSP2: Attagene TRANS-FACTORIAL Multi-Species (XSP2) HepG2 Assay for human Thyroid hormone Receptor alpha (TRa) (AID 2283838)
# Chain of human Thyroid hormone Receptor alpha (TRa), THRA (gene 7067) (P10827 whole entry, looked up, the tested form may be a part): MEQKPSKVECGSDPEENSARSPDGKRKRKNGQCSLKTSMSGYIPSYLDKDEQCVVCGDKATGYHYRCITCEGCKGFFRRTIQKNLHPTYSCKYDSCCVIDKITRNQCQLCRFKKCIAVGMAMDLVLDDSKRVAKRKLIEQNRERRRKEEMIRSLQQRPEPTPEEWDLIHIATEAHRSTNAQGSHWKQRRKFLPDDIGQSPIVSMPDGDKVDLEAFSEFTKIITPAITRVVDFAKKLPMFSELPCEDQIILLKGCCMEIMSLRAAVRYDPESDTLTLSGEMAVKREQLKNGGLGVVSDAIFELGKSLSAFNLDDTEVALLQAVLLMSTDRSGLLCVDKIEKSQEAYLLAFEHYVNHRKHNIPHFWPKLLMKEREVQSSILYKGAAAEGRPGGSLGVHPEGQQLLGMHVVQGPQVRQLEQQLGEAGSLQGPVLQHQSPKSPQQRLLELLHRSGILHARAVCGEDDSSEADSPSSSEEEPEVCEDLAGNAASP
# Outline: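 Reporter transcripts were read by RT-PCR with fluorescent primer extension, HpaI digestion and capillary electrophoresis. These came from HepG2 cells carrying multiplexed TRa-Gal4 TRANS constructs, harvested 24 hours after dosing. The medium also held 6-alpha-fluorotestosterone (3 nM) and norgestrel (1.5 nM), and increases were fitted against DMSO.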
# [13] = biological target: frog Thyroid hormone Receptor alpha (TRa), thra-a (gene 397942) (UniProt P15204); assay: ATG_frTRa_XSP2: Attagene TRANS-FACTORIAL Multi-Species (XSP2) HepG2 Assay for frog Thyroid hormone Receptor alpha (TRa) (AID 2283839)
# Chain of frog Thyroid hormone Receptor alpha (TRa), thra-a (gene 397942) (P15204 whole entry, looked up, the tested form may be a part): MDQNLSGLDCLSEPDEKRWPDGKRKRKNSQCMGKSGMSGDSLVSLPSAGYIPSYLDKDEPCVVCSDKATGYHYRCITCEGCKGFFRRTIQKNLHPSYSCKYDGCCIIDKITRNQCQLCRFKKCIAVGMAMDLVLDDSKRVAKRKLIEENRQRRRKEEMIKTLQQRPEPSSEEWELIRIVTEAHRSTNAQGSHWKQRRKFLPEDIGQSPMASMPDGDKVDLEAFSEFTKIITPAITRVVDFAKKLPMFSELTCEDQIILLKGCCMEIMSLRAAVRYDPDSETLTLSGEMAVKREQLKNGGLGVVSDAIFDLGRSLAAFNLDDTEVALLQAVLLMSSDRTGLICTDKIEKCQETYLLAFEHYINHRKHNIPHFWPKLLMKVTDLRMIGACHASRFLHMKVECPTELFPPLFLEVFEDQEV
# Outline: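 Read-out: fluorescent reporter-transcript fragments resolved by capillary electrophoresis after RT-PCR and HpaI cut. Human HepG2 liver cells carry a transfected frog TRα-Gal4 chimera driving a UAS reporter; 24 h exposure, DMSO baseline, positive-direction fit.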
# [14] = biological target: human Thyroid hormone Receptor beta (TRb), THRB (gene 7068) (UniProt P10828); assay: ATG_hTRb_XSP2: Attagene TRANS-FACTORIAL Multi-Species (XSP2) HepG2 Assay for human Thyroid hormone Receptor beta (TRb) (AID 2283840);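 also: actives raise reporter mRNA so potency reflects agonist-like gain of signal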
# Chain of human Thyroid hormone Receptor beta (TRb), THRB (gene 7068) (P10828 whole entry, looked up, the tested form may be a part): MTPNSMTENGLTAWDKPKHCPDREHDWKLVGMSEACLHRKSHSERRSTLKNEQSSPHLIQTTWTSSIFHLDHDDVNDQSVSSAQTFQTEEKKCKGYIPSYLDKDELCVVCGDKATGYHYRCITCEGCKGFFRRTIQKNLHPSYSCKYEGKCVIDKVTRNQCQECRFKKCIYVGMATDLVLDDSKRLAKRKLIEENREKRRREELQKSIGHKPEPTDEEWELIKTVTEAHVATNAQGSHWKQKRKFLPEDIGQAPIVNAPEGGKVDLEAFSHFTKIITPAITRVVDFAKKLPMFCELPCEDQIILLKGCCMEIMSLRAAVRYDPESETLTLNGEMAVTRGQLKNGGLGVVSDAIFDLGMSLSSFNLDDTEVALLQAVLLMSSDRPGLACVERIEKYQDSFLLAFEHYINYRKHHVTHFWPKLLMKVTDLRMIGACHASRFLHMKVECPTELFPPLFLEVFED
# Outline: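 Read-out: reporter mRNA induction (RT-PCR, 6-FAM labeling, capillary electrophoresis), gain-of-signal relative to DMSO baseline. Transiently transfected HepG2 TRANS multiplex (NR-Gal4 chimeras, GAL4-UAS reporters), 24 h chemical exposure; medium contained 3 nM 6-alpha-fluorotestosterone plus 1.5 nM norgestrel.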
compound,measurement,setting,value
O=C(O)CCC(F)(F)C(F)(F)C(F)(F)C(F)(F)C(F)(F)C(F)(F)C(F)(F)F,outcome,[1],inactive
FC(F)(F)C(F)(F)C(F)(F)C(F)(F)C(F)(F)C(F)(F)C(F)(F)CCI,AC50,[1],3310 nM (active)
CCN=C1C=CC(=C(c2ccc(N(CC)CC)cc2)c2ccc(N(CC)CC)cc2)c2ccccc21,AC50,[1],553 nM (active)
OCC(F)(F)C(F)(F)C(F)(F)C(F)(F)C(F)(F)C(F)(F)CO,outcome,[1],inactive
C[C@]12CC[C@H]3C(=CCc4cc(O)ccc43)[C@@H]1CCC2=O,AC50,[2],86 nM (active)
same,AC50,[3],14.6 nM (active)
same,AC50,[4],14.7 nM (active)
same,AC50,[5],15.9 nM (active)
same,AC50,[6],25.8 nM (active)
same,AC50,[7],22.8 nM (active)
same,outcome,[8],inactive
same,outcome,[9],inactive
same,outcome,[10],inactive
same,outcome,[11],inactive
same,outcome,[12],inactive
same,outcome,[13],inactive
same,outcome,[14],inactive
same,outcome,[1],inactive
CCc1cc(Cc2cc(CC)c(N)c(CC)c2)cc(CC)c1N,AC50,[1],20000 nM (active)
C=CC(=O)OCC(F)(F)C(F)(F)C(F)(F)COC(=O)C=C,outcome,[1],inactive
COCCOCCC[Si](C)(O[Si](C)(C)C)O[Si](C)(C)C,AC50,[1],19400 nM (active)
CCCCCCCCCCCCC[N+](C)(C)Cc1ccccc1,AC50,[1],11200 nM (active)
OCCCCC(F)(F)C(F)(F)C(F)(F)C(F)(F)F,outcome,[1],inactive
CCCCCCCCCc1ccc(OCCO)cc1,AC50,[1],7030 nM (active)
CCN=c1cc2oc3cc(NCC)c(C)cc3c(-c3ccccc3C(=O)OCC)c-2cc1C,AC50,[1],3230 nM (active)
NS(=O)(=O)C(F)(F)C(F)(F)C(F)(F)C(F)(F)C(F)(F)C(F)(F)F,outcome,[1],inactive
CCN(CCO)S(=O)(=O)C(F)(F)C(F)(F)C(F)(F)C(F)(F)C(F)(F)C(F)(F)C(F)(F)C(F)(F)F,outcome,[1],inactive
OCCCC(F)(F)C(F)(F)C(F)(F)C(F)(F)C(F)(F)C(F)(F)C(F)(F)C(F)(F)F,outcome,[1],inactive
